The results in this text go back to ChEMBL document CHEMBL1201862, “PubChem BioAssay data set” (2004).

“And” between values parts separate entries of the source, which are not always exact repeats. Equal values may be shown once. The campaign covered roughly 400,000 compounds. About 2,100 (0.53%) were called active. Another 14% or so got no clear call; they are omitted. This is one part of a sample in which actives are shown more often than they occur. No rule for the calls is given here.

For this experiment, the target named is Ataxin-2 (Homo sapiens) (UniProt Q99700). Description: qHTS for Inhibitors of ATXN expression. The experiment is classed as functional. Background: In qHTS, concentration-response curves come from the screen itself.
Ataxin-2 (Homo sapiens), sequence (Q99700 whole entry): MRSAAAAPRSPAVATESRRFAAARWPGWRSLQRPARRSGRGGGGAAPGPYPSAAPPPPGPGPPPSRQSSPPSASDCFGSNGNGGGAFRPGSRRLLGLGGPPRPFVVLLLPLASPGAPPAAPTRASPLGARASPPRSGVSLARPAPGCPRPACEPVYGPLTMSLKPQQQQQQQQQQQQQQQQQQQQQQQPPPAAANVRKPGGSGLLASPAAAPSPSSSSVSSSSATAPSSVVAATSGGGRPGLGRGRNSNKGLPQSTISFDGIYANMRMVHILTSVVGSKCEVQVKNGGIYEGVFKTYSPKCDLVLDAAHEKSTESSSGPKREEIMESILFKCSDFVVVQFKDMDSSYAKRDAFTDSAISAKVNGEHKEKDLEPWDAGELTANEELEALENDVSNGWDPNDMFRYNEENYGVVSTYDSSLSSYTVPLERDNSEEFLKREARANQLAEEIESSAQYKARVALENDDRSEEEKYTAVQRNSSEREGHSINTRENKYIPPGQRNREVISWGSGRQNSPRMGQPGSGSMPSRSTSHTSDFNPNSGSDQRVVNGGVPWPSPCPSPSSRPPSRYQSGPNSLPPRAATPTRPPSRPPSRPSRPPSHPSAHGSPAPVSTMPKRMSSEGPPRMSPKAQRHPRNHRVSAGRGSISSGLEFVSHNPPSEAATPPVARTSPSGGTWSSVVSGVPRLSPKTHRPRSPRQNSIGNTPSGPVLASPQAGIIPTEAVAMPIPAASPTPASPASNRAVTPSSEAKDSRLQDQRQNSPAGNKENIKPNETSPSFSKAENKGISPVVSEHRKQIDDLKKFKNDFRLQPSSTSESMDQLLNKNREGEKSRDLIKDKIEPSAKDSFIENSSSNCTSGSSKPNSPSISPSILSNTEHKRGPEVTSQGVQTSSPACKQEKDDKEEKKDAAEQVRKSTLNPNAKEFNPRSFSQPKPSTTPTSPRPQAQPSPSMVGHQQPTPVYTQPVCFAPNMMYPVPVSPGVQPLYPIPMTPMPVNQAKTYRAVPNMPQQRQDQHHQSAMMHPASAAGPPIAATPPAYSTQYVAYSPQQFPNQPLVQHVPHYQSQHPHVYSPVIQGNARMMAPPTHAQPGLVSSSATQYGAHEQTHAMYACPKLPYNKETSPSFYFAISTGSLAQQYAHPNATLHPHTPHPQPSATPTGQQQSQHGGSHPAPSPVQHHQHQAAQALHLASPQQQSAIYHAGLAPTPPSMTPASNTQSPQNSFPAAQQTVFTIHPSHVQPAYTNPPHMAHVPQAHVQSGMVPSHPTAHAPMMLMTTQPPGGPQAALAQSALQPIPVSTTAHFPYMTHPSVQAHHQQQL
As to `Brc1cc(Br)c2nc(-c3ccc(N4CCOCC4)cc3)ccc2c1`, the Potency entry is “inactive”. In the case of `COc1cnc(-c2ccccc2)nc1Oc1ccc(Cl)cc1C` it was “inactive”; in that of `Cc1c(NS(=O)(=O)c2cc([N+](=O)[O-])ccc2Cl)c(=O)n(-c2ccccc2)n1C`, “inactive”; in that of `COc1cccc(C(=O)NC2CCN(CC(=O)NCc3ccccc3F)CC2)c1`, “inactive”. Under `COc1ccccc1C1C2=C(CCCC2=O)N(CC(=O)O)C2=C1C(=O)CCC2` stands “inactive”; under `Cn1c(=O)c([N+](=O)[O-])c(Cl)c2ccccc21`, 29.9 µM (active); under `CC(C)C[C@H](N)c1nnc(S(=O)(=O)Cc2cccc(F)c2)o1`, 39.8 µM (active). Under `Cc1ccnc(N2C(=O)c3cccc4c([N+](=O)[O-])ccc(c34)C2=O)c1` stands “inactive”; under `COc1ccccc1CCNC(=O)C(=O)NCC1OCCN1S(=O)(=O)c1ccc([N+](=O)[O-])cc1` (centres undefined), “inactive”; under `COc1cccc(/C=N/NC(=S)Nc2cccc(C(=O)O)c2)c1O`, “inactive”. For `COc1ccc(C(=O)Nc2ccc(S(=O)(=O)Nc3onc(C)c3C)cc2)c(OC)c1`, the Potency entry is “inactive”. Under `O=C(CN1C(=O)c2ccccc2C1=O)OCCOCCNC1=NS(=O)(=O)c2ccccc21` stands “inactive”; under `CN(C)C(=O)c1cccc(-c2cnc3c(NC=O)cc(-c4cccc(C(F)(F)F)c4)cn23)c1`, 39.8 µM (active). In the case of `Cc1cc(C)c(C#N)c(SCC(=O)Nc2nonc2N)n1` it was “inactive”. In the case of `COc1ccc(/C=N/NC(=O)c2ccncc2)cc1CN1CCOCC1` it was “inactive”.

With `CCc1ccc(OCC(O)CN2CCC(CN3C(=O)c4cccc5cccc(c45)C3=O)CC2)cc1` (centres undefined), the Potency was 39.8 µM (active). Under `O=C(O)c1ccc(/N=c2\oc3cc(O)ccc3cc2C(=O)NCc2ccccc2)cc1` stands “inactive”. Under `O=C(CCl)N1c2ccccc2Sc2c1ccc1ccccc21` stands 26.7 µM (active). Take `N#C/C(=C(/O)COC(=O)COc1cccc(Br)c1)c1nc2ccccc2[nH]1`: the Potency was 22.4 µM (active). As to `COc1ccccc1Sc1ccccc1/C=N/NC(N)=O`, the Potency is 39.8 µM (active). Under `Cc1nc(C/C(=N\N)c2ccc(O)cc2O)cs1` stands “inactive”; under `COc1ccc(CNCCC(c2ccc(OC(C)C)cc2)C(C)C)cc1OC` (centres undefined), 25.1 µM (active). In the case of `CCN(CC)CCOc1ccc(/C(=C(/Cl)c2ccccc2)c2ccccc2)cc1` it was 35.5 µM (active) and 17.8 µM (active); in that of `c1ccc(-c2cnn3c(-c4ccccc4)c(-c4ccccc4)nc3n2)cc1`, “inactive”. Consider `CN(C)c1ccc(C2C3CCCc4ccccc4C3=NN2C)cc1` (centres undefined), for which the Potency result was “inactive”. Under `COc1ccc(OCCCC(=O)ON=C(N)c2ccccc2C)cc1` stands “inactive”; under `CCOC(=O)c1ccc(NC(=O)N2C3CCCC2CC(NC(C)=O)C3)cc1` (centres undefined), “inactive”; under `COc1ccc(CNC(=O)CN2C(=O)NC(C)(c3ccc(C(C)(C)C)cc3)C2=O)cc1` (centres undefined), “inactive”. Under `COc1cc(/C=C(\C#N)c2nc3ccccc3[nH]2)ccc1OCc1ccccc1F` stands “inactive”; under `CN(C)c1ncc(C2=C(Cl)C(=O)C(N3CCCC3)=C(Cl)C2=O)s1`, 25.1 µM (active). For `NC(S)=NN=C1c2cc(OCCN3CCOCC3)ccc2-c2ccc(OCCN3CCOCC3)cc21`, the Potency is 7.94 µM (active). As for `CC(C)Cc1ccc(C(C)C(=O)Nc2ncccn2)cc1` (centres undefined), the Potency entry is “inactive”. For `CCN(CC)C(=O)c1sc2nc(-c3ccccc3)ccc2c1N`, the Potency result was “inactive”.

On to `CCCCNc1c(N)n(CCC)c(=O)[nH]c1=O`, for which the Potency entry is “inactive”.
